From ChEMBL document CHEMBL3988442, “University of Dundee, Small-Polar-MMV Screening Library” (2021)
For some of these results: Entries with a potency or affinity are not part of this list.

Tests used:
Set-up in all cases: scale not given: direction of the effect not stated beside the values
[1] = biological target: Protein translocase subunit SecA (Escherichia coli (strain K12)) (UniProt P10408); experiment: Assay to Identify E. coli SecA ATPase Inhibitors; type: functional; conditions: 30 µM
[2] = biological target: T1, Ubiquitin-activating enzyme e1, putative (Leishmania donovani (strain BPK282A1)) (UniProt E9BSI1); experiment: Leishmania donovani Ubiquitin Activating Enzyme (LdE1); type: functional; conditions: 30 µM
T1 sequence (whole entry): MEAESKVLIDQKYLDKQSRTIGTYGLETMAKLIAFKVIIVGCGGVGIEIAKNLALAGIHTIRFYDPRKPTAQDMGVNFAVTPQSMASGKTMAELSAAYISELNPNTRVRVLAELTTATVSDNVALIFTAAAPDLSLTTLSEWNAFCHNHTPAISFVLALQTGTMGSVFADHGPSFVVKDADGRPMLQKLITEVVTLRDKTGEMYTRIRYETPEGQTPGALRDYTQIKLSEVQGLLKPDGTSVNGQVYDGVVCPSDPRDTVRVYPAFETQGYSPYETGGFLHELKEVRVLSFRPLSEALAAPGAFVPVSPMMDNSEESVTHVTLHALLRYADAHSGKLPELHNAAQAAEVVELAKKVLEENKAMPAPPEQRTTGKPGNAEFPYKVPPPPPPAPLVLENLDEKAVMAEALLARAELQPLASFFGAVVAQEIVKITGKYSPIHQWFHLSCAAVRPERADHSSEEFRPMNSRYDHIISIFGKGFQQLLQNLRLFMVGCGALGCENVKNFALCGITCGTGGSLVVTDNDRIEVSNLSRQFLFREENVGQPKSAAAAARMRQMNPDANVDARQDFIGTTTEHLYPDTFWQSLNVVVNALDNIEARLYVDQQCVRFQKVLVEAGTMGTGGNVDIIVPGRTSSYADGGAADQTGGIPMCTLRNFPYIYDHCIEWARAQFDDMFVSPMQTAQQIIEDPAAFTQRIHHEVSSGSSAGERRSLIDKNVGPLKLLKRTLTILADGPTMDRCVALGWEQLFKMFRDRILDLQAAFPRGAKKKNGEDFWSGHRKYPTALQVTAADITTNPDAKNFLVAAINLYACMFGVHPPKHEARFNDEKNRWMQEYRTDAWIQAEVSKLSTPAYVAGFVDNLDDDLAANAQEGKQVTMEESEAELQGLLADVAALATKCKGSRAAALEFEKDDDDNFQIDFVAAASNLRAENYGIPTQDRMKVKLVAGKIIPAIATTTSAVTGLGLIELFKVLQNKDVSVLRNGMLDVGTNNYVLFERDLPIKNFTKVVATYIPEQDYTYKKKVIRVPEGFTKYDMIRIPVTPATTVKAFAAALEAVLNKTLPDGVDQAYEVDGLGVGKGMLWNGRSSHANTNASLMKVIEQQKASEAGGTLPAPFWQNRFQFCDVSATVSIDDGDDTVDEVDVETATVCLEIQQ

[3] = biological target: AMP-activated protein kinase, AMPK (Homo sapiens) (UniProt P54646+O43741+P54619+Q9UGJ0+Q9Y478+Q13131+Q9UGI9); experiment: AMP-dependent Kinase enzyme assay. An in vitro enzyme assay that detects ADP turnover that is directly proportional to AMPK activity. This uses naive AMPK that is activated during the assay with MK-8722; type: functional; conditions: 30 µM
[4] = biological target: Sialic acid-binding Ig-like lectin 9 (Homo sapiens) (UniProt Q9Y336); experiment: Hs-Siglec9 ALPHAscreen SOP 20170721; conditions: 10 µM
Trypanosoma cruzi = experiment: Trypanosoma cruzi phosphomannomutase and mannose-1-phosphate guanylyltransferase assay; type: functional; conditions: 10 µM
[5] = biological target: T2, Arginase-2, mitochondrial (Homo sapiens) (UniProt P78540); experiment: in vitro enzyme assay to detect the production of urea directly proportional to the activity of Arginase II; type: functional; conditions: 33.3 µM; note: in the data most compounds retested in dose-response had high values
T2 sequence (whole entry): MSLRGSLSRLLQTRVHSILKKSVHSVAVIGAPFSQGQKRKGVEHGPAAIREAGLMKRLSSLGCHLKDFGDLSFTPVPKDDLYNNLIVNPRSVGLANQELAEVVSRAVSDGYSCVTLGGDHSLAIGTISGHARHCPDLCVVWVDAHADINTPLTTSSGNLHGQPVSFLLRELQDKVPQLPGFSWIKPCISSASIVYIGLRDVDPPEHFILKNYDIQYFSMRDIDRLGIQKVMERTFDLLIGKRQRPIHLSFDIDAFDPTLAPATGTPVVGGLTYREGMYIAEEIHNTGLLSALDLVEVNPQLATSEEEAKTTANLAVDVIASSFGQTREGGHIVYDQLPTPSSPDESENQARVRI

[6] = biological target: T3, Proteasome subunit beta (Trypanosoma cruzi) (UniProt O96673); experiment: Trypanosoma cruzi proteasome chymotrypsin-like activity (TcProtChymo) assay.; note: in the data most compounds retested in dose-response had high values; type: functional; conditions: 9.37 µM
T3 sequence (whole entry): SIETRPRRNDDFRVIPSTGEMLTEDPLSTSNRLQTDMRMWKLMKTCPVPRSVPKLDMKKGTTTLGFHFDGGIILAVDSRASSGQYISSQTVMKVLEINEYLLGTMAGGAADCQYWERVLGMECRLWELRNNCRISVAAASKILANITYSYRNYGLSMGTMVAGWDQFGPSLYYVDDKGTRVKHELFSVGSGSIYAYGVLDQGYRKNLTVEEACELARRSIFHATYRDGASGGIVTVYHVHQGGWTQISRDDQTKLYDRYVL

Homo sapiens = organism: Homo sapiens; experiment: To identify inhibition of the IFN signalling (Jak-Stat) pathway via expression of an eGFP reporter gene under the control of an IFN-stimulated response element (ISRE) containing MxA promoter.; type: functional; conditions: 30 µM
[7] = biological target: T4, Tyrosyl-tRNA synthetase, putative (Trypanosoma cruzi (strain CL Brener)) (UniProt Q4DSP6); experiment: Trypanosoma cruzi tyrosyl tRNA synthetase (TcYRS) _High Tyrosine SOP; type: functional; conditions: 30 µM; note: in the data most compounds retested in dose-response had high values
T4 sequence (whole entry): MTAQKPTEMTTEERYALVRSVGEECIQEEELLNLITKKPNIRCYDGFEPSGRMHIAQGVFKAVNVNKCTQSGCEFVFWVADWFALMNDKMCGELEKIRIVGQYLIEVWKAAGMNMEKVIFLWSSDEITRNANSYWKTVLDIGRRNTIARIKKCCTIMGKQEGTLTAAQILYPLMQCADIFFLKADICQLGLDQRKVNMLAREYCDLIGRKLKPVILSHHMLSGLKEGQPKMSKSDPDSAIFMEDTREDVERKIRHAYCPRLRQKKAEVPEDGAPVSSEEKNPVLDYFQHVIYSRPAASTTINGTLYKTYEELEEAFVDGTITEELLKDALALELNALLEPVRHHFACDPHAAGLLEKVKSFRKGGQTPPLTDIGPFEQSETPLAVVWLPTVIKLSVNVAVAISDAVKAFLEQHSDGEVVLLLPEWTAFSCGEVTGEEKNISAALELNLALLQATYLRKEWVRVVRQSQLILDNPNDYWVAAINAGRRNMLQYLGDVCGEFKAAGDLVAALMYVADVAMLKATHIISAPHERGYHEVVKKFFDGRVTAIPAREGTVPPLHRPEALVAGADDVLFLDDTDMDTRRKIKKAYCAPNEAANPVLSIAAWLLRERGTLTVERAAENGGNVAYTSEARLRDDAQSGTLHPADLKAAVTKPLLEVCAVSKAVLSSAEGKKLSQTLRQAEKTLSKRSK

[8] = biological target: T4, Tyrosyl-tRNA synthetase, putative (Trypanosoma cruzi (strain CL Brener)); experiment: Trypanosoma cruzi tyrosyl tRNA synthetase (TcYRS) SOP; type: functional; conditions: 30 µM
[9] = biological target: Chromo domain-containing protein 1 (Saccharomyces cerevisiae (strain ATCC 204508 / S288c) (Baker's yeast)) (UniProt P32657); experiment: ScCHD-1 Enzyme Inhibition Assay; type: functional; conditions: 30 µM; note: in the data most compounds retested in dose-response had high values
Chromo domain-containing protein 1 (Saccharomyces cerevisiae (strain ATCC 204508 / S288c) (Baker's yeast)), sequence (P32657 whole entry, the tested form may be a part): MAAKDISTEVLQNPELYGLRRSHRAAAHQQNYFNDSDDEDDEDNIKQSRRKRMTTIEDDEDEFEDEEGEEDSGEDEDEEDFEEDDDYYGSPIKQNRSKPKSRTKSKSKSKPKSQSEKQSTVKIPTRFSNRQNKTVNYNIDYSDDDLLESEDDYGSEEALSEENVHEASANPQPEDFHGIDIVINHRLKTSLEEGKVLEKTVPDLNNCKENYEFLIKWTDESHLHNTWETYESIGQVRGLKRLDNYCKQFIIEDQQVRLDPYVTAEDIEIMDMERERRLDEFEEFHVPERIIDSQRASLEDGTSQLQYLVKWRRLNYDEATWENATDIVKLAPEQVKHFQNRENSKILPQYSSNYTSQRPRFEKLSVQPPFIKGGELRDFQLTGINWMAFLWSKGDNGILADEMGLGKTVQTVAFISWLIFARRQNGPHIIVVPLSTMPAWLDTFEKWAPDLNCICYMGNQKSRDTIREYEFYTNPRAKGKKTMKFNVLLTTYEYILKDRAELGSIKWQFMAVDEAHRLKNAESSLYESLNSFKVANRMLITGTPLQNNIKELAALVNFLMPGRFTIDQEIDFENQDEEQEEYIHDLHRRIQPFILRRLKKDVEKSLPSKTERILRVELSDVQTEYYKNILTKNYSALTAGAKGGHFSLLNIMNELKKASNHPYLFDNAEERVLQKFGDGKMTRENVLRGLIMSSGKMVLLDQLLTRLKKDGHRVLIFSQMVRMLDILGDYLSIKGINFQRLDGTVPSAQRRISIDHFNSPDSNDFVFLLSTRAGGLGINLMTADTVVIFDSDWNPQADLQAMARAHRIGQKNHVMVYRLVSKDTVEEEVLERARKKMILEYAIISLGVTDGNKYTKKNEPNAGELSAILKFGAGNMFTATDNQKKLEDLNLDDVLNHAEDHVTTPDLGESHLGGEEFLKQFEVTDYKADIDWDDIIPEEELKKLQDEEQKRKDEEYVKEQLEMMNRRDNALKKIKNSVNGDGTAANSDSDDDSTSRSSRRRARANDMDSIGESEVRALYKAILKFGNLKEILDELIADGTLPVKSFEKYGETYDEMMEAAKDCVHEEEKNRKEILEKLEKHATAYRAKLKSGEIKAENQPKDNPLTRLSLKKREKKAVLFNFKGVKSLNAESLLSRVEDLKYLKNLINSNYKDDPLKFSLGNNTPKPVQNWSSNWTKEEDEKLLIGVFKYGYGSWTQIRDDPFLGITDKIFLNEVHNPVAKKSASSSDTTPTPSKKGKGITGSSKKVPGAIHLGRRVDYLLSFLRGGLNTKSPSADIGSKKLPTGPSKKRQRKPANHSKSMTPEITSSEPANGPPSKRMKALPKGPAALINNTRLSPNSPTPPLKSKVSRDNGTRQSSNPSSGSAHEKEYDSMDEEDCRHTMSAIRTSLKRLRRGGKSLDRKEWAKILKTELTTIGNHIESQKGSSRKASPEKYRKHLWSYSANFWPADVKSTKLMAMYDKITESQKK

Protein translocase subunit SecA (Escherichia coli (strain K12)), sequence (P10408 whole entry): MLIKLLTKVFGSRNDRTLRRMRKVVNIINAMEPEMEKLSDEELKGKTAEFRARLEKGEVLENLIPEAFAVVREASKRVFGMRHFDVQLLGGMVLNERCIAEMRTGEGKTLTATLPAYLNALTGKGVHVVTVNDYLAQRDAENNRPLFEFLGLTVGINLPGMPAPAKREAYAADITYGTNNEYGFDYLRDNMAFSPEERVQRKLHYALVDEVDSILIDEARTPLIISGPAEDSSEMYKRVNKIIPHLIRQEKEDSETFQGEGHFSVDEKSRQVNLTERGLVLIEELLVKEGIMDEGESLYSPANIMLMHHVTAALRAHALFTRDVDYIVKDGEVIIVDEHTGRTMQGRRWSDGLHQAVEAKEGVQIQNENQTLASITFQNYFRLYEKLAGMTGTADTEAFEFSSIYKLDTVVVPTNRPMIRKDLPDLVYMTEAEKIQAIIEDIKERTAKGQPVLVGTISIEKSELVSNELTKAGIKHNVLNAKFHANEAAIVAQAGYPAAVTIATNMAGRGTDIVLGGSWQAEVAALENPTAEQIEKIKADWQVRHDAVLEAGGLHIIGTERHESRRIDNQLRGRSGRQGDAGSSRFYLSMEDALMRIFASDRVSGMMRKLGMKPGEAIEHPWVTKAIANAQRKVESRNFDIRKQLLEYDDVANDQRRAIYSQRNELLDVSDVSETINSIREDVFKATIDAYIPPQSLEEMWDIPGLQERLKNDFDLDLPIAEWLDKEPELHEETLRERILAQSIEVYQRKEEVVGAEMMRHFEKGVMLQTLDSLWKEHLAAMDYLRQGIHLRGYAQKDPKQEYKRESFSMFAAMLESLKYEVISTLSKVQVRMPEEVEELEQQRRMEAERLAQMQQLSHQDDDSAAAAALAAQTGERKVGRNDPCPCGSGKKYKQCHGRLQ
Sialic acid-binding Ig-like lectin 9 (Homo sapiens), sequence (Q9Y336 whole entry): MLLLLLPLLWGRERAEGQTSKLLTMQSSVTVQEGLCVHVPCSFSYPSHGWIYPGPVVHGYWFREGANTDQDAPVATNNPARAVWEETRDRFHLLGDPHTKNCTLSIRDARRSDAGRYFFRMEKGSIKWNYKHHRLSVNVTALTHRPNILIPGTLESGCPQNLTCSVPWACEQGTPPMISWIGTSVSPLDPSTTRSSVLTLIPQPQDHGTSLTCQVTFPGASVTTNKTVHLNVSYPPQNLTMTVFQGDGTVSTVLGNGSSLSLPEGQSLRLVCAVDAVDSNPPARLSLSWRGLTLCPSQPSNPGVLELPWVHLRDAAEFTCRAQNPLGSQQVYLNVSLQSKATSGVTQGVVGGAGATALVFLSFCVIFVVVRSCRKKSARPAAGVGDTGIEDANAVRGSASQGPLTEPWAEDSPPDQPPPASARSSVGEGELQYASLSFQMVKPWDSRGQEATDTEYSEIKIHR

SMILES | Percent Effect [1] [%] | Percent Effect [2] [%] | Percent Effect [3] [%] | Percent Effect [4] [%] | Percent Effect (Trypanosoma cruzi) [%] | Percent Effect [5] [%] | Percent Effect [6] [%] | Percent Effect (Homo sapiens) [%] | Percent Effect [7] [%] | Percent Effect [8] [%] | Percent Effect [9] [%]
Cc1cc(F)c(S(=O)(=O)NCCCN2CCC(O)CC2)cc1F | 0.398 | 5.2 | 5.04 | -1.8 | -10.9 | -24.8 | 15.8 | 19.9 | -1.07 | 1.24 | -1.88
OC(CN1CCN(Cc2nnc(C3CC3)o2)CC1)c1ccccc1 (stereo not given) | -4.5 | 10.1 | -8.23 | 15.1 | -3.31 | 1.9 | -3.19 | 17.6 | 2.46 | 13.9 | -2.36
Cc1cnn(CCNCc2csc(-c3cccs3)n2)c1 | -2.47 | -2.63 | 5.67 | 8 | -0.564 | -1.92 | 13.7 | 0.0858 | -3.43 | 0 | 6.81
O=C(NCc1cc[nH]n1)NCC(c1ccccc1Cl)N1CCCC1 (stereo not given) | -5.47 | 5.41 | -5.47 | 2.23 | -2.25 | 4.22 | 13.1 | -4.64 | 5.38 | 13.6 | -1.7
Cc1nn(C)c(Cl)c1CNCc1cccnc1N1CCOCC1 | -8.75 | 21.1 | -0.469 | -3.82 | 0.682 | -3.55 | 21 | 3.88 | 9.57 | 18.2 | -6.81
O=C(O)[C@@H]1CN(C(=O)c2ccc3[nH]nnc3c2)C[C@H]1c1cccc(F)c1 | -4.68 | 11 | -5.72 | 8.16 | 6.94 | -3.99 | 12.6 | 3.52 | 4.17 | 8.64 | -2.47
Cc1ccc(C(=O)CCC(=O)N2CCC(c3nncn3C)CC2)cc1 | -8.28 | 15.6 | -6.09 | 19.9 | 5.24 | 1.78 | 11.3 | 9.84 | 5.83 | 24.4 | -1.85
COC(=O)c1cccc(NC(=O)CCn2nc(-c3cccs3)oc2=O)c1 | -5.54 | 10.8 | 11.1 | -7.27 | -5.11 | -4.25 | 5.92 | 7.13 | 0 | 6.1 | -3.3
CCO[C@@H]1CO[C@@]2(CCCN(C(=O)COc3ccccc3OC)C2)C1 | 2.9 | 18.2 | 3.83 | -2.8 | 0.888 | 8.39 | 8.7 | 25.1 | 6.35 | 16.7 | -9.93
CCN(CCn1cccn1)Cc1nc(-c2cccs2)oc1C | -3.57 | -1.39 | 40.3 | -4.42 | 0.486 | 0.442 | 2.63 | 0.654 | 4.21 | 2.56 | 0.676
Cc1ccc(C)c(-c2csc(N)c2C#N)c1 | -2.81 | -1.33 | -2.97 | 7.24 | 0.589 | -10 | 4.99 | 14.2 | -12.7 | -12.8 | 2.05
N#Cc1cccc(S(=O)(=O)NC(=O)COC2CCCC2)c1 | -0.529 | 26 | -4.75 | -1.76 | 1.31 | 1.07 | 11.3 | 0.622 | 7.77 | 21.9 | -7.26
Cc1ccc(CNCc2nnc3n2CCCC3C(F)(F)F)s1 (stereo not given) | -1.65 | 8 | -7.92 | 8.27 | 5.36 | 4.69 | 18 | 11.4 | 9.29 | 21 | -5.37
CC(NC(=O)NCCCNS(C)(=O)=O)c1ccncc1 (stereo not given) | -4.34 | 6.33 | 4.73 | 0.18 | -2.97 | -1.5 | 8.4 | -9.13 | 12.5 | 17.7 | -4.71
COc1cc(CNCCc2nc(C)cs2)cc2c1OCCO2 | -2.37 | 5.26 | 1.5 | 15.7 | -1.13 | -3.06 | 12.5 | 10.1 | 4.41 | 12.2 | -7.14
CN(C)CCn1c(=O)oc2ccc(NC(=O)CC(C)(C)C)cc21 | -5.92 | 16 | -6.21 | 19.3 | 4.38 | 14.1 | 7.67 | 5.54 | 10.4 | 23.5 | 1.52
COCCNC(=O)NCCc1ccn(-c2ccccc2)n1 | -3.6 | -3.8 | 7.66 | 4.04 | 5.64 | -0.215 | 13.7 | 5.09 | -4.17 | 10.1 | -16.7
CCc1nccn1C1CCCN(C(=O)c2cnc3ccccc3n2)C1 (stereo not given) | -5.47 | 2.63 | 7.07 | 1.65 | -1.07 | -2.37 | 7.77 | 24.6 | 7.45 | 10.4 | -2.28
c1ncc(Nc2nccc(C3CCCCN3CC3CCCCC3)n2)cn1 (stereo not given) | -4.71 | 13.3 | 10.8 | -4.81 | -0.591 | 3.5 | 10.5 | 21.9 | 2.13 | 11.5 | -6.48
O=C(CC1CCCC1)NCCn1ccc(-c2ccncc2)n1 | -3.35 | 0 | 5.83 | 6.39 | -3.65 | 3.23 | 1.92 | 13.7 | -5.29 | 3.85 | 1.38
